Reference: PubChem BioAssay
Activity calls are given as the source filed them. Cut-off read from the data, not from the text of the source, unless noted: active = inhibition above about 44%; inactive = the rest.

Legend:
[1] = biological target: Nuclear receptor coactivator 3 (Homo sapiens) (UniProt Q9Y6Q9); assay: NCOA3 GAL4-fusion reporter inhibition – cell-based, luminescence, quadruplicate, confirmation (AID 588792;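 active = mean inhibition over 43.08%, the solvent-only control mean plus 3 SD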;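 note: 0% = DMSO treated cells and 100% = gossypol at 36 µM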); conditions: HEK293 GAL4-SRC3 luciferase reporter, at 3.6 µM, stronger effect = higher value
[2] = system: transactivating tegument protein VP16 (Human herpesvirus 1), Gal4-VP16 luciferase reporter; assay: repression of VP16-driven luciferase reporter – cell-based, luminescence, high throughput, counter-screen for SRC3 inhibitor project (AID 588794; in the data active = inhibition above about 30%); conditions: mammalian cells, at 3.6 µM, stronger effect = higher value
[3] = biological target: Nuclear receptor coactivator 1 (Homo sapiens) (UniProt Q15788); assay: NCOA1 GAL4-fusion reporter inhibition – cell-based, luminescence, quadruplicate, confirmation (AID 588820;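 active = mean inhibition above 46.68%, the untreated control wells mean plus 3 SD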;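 note: 0% = DMSO wells and 100% = gossypol 36 µM treated wells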); conditions: HEK293 GAL4-SRC1 luciferase reporter, at 3.6 µM, stronger effect = higher value
[4] = repression of VP16-driven luciferase reporter – cell-based, luminescence, high throughput, counter-screen for SRC1 inhibitor project (AID 588824; in the data active = inhibition above about 25%); conditions: cell-based VP16 transactivation luciferase luminescence; at 3.6 µM; stronger effect = higher value
[5] = StAR promoter reporter inhibitors, counter-screen for LRH-1 inverse agonist project, cell-based, luminescence, high throughput (AID 651611; in the data active = inhibition above about 28%); conditions: StAR promoter luciferase reporter counterscreen, at 3.6 µM, stronger effect = higher value
[6] = biological target: Nuclear receptor subfamily 5 group A member 2 (Homo sapiens) (UniProt O00482); assay: NR5A2 activity suppression in reporter cells – cell-based, luminescence, confirmation (AID 651613; in the data active = inhibition above about 42%;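 note: HEK293T cells co-transfected with LRH-1 and StAR promoter luciferase reporter; 0% = vehicle wells and 100% = parental cells lacking receptor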); conditions: cell-based LRH-1 luciferase reporter, inverse agonism; at 3.6 µM; stronger effect = higher value
[7] = biological target: Steroidogenic factor 1 (Homo sapiens) (UniProt Q13285); assay: inverse agonism at SF1 nuclear receptor – cell-based, luminescence, high throughput, counter-screen for LRH-1 inverse agonist project (AID 651614); conditions: cell-based SF1 luciferase reporter, at 3.6 µM, stronger effect = higher value;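 note: cells cotransfected with StAR promoter reporter and SF1 expression vector; 0% = vehicle on cells with receptor and 100% = vehicle on cells lacking receptor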
[8] = compounds suppressing VP16-driven luciferase signal – cell-based, luminescence, high throughput, counter-screen for LRH-1 inverse agonist project (AID 651615; in the data active = inhibition above about 33%); conditions: Gal4-VP16 luciferase reporter cells, at 3.6 µM, stronger effect = higher value
[9] = system: transactivating tegument protein VP16 (Human herpesvirus 1); assay: compounds suppressing VP16-driven luciferase signal – cell-based, luminescence, single concentration, counter-screen for SRC2 inhibitor project (AID 652007; in the data active = inhibition above about 36%); conditions: cell-based VP16 transactivation luciferase reporter, at 8.9 µM, stronger effect = higher value
[10] = biological target: Nuclear receptor coactivator 2 (Homo sapiens) (UniProt Q15596); assay: inhibition of GAL4-SRC2 driven luciferase expression – cell-based, luminescence, HEK293, triplicate, confirmation (AID 652008;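 active = mean inhibition above 46.5%, the solvent-only control mean plus 3 SD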;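 note: 0% = DMSO-treated cells and 100% = Gossypol at 36 µM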); conditions: HEK293 GAL4-SRC2 luciferase reporter, at 8.9 µM, stronger effect = higher value

Measured: inhibition

Chain of Nuclear receptor subfamily 5 group A member 2 (Homo sapiens) (O00482 whole entry, looked up): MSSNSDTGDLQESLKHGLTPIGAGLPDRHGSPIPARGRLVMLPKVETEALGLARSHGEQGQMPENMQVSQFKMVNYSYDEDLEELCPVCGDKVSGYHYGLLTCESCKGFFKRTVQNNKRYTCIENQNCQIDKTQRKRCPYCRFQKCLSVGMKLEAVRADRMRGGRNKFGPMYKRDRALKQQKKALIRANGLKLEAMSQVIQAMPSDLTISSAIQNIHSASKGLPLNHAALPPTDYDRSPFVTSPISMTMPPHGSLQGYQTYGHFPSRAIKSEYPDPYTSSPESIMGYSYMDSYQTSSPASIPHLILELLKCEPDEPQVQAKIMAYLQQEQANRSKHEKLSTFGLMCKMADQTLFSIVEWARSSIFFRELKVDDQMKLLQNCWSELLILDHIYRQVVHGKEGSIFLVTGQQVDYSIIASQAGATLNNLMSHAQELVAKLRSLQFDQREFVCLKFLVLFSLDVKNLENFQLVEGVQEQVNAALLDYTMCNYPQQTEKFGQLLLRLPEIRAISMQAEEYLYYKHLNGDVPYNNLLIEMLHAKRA
Chain of Nuclear receptor coactivator 3 (Homo sapiens) (Q9Y6Q9 whole entry, looked up, the tested form may be a part): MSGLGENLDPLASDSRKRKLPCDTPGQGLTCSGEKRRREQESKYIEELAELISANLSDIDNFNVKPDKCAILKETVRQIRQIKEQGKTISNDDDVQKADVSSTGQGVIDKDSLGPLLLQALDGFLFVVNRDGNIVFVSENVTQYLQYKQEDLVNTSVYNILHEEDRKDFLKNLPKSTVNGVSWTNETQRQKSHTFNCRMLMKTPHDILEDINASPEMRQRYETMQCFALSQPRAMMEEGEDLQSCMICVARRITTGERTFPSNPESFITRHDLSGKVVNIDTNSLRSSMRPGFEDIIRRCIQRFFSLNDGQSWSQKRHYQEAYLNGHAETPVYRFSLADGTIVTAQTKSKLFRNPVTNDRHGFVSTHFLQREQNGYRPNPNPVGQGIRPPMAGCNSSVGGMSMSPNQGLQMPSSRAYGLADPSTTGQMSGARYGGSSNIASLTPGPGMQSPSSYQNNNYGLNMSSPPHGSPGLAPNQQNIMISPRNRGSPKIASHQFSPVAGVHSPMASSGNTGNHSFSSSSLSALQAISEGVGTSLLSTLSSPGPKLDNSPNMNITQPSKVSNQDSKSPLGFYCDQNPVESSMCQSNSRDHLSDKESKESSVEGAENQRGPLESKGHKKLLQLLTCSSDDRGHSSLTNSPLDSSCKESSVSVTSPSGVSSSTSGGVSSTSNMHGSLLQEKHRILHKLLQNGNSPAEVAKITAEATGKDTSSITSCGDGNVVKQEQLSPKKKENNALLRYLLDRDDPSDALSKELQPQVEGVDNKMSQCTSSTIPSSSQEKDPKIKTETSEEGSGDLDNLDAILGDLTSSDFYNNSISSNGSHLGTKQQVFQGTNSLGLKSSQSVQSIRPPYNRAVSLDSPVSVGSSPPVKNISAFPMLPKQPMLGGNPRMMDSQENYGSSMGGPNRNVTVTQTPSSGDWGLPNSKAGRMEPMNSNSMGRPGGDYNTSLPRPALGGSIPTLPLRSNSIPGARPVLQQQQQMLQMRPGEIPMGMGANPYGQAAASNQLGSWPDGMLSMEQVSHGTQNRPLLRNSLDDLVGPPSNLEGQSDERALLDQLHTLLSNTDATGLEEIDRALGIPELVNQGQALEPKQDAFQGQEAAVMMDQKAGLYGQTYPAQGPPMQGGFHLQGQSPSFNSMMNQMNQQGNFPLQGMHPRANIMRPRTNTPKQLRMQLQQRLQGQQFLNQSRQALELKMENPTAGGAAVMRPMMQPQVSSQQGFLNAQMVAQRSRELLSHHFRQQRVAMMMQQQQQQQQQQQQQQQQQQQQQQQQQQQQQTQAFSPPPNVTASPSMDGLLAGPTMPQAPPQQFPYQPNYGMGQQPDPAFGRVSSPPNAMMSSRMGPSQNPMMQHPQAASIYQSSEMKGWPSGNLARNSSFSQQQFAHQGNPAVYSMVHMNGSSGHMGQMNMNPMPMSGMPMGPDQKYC
Chain of Steroidogenic factor 1 (Homo sapiens) (Q13285 whole entry, looked up, the tested form may be a part): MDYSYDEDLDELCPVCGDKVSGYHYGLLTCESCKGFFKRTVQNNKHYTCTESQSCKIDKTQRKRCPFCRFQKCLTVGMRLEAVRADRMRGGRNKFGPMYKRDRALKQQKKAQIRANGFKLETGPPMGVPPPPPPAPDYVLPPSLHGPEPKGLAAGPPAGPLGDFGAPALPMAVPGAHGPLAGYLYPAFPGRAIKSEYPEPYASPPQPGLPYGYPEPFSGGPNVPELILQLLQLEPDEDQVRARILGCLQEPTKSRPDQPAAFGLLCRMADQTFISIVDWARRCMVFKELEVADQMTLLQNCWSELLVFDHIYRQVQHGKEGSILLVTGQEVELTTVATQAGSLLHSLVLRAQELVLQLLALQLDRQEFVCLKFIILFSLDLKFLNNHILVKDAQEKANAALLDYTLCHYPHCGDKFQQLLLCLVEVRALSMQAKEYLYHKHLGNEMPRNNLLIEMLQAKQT
Chain of Nuclear receptor coactivator 2 (Homo sapiens) (Q15596 whole entry, looked up, the tested form may be a part): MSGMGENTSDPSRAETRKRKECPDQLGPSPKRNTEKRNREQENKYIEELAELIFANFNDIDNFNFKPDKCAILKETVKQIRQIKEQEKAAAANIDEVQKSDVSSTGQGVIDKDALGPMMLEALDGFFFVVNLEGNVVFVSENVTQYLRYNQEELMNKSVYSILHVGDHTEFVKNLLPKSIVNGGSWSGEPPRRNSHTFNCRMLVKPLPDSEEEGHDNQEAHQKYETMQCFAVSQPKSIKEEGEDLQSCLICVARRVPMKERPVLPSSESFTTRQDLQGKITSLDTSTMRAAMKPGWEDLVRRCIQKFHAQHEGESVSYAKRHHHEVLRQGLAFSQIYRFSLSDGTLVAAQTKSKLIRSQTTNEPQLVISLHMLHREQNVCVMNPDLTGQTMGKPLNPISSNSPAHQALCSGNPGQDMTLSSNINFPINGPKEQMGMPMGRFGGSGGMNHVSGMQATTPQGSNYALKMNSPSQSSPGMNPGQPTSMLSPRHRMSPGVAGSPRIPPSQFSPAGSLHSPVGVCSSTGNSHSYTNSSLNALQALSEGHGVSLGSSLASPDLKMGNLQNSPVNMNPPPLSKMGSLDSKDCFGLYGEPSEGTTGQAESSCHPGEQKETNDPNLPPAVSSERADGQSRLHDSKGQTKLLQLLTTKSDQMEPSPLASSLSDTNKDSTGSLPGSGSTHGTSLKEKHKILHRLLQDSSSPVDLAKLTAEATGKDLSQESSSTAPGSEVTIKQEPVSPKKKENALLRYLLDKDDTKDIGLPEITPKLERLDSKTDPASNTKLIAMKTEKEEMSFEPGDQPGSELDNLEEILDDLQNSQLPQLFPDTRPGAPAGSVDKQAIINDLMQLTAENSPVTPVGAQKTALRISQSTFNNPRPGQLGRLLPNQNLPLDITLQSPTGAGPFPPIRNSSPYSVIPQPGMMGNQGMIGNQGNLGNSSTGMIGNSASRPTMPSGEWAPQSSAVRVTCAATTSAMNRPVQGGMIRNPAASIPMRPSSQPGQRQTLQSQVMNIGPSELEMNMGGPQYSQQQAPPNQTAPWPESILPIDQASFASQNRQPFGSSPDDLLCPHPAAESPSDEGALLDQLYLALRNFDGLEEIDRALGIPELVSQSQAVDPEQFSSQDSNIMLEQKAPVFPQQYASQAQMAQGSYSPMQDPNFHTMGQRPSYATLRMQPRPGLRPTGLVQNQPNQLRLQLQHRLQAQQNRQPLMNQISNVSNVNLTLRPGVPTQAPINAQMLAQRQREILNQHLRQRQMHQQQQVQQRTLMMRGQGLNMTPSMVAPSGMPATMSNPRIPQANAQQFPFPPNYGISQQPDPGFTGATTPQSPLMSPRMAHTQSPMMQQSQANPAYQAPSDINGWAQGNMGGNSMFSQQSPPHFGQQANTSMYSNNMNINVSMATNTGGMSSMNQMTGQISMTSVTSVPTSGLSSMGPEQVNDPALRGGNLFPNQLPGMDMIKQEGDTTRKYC

N#Cc1cn(C2OC(CO)C(O)C2O)c2ncnc(N)c12 (centres undefined)
active: [1] 81.4% | [2] 91.3% | [4] 89.7% | [5] 82% | [6] 107% | [7] 94.1% | [8] 91% | [10] 48.3%
inactive: [3] -24% | [9] 30.4%

CN(C)c1ccc(/C=C/C=C/c2sc3ccccc3[n+]2C)cc1
active: [2] 38.5% | [4] 30.4% | [5] 35.2% | [6] 54.1% | [7] 63% | [8] 56.9%
inactive: [1] 22.8% | [3] 27.4%

Cc1ccccc1-[n+]1c(-c2ccccc2)cc(-c2ccccc2)cc1-c1ccccc1
active: [1] 69.8% | [2] 86% | [3] 71.6% | [4] 84.6% | [5] 83.2% | [6] 109% | [7] 95.3% | [8] 94.7%

CC(=O)OC1CC2OC3C=C(C)CCC3(C)C1(C)C21CO1 (centres undefined)
active: [1] 98.2% | [2] 95.5% | [3] 94.2% | [4] 95.1% | [5] 95.2% | [6] 111% | [7] 98% | [8] 96.8% | [9] 82.5% | [10] 76.1%

CC(N)C(=O)NC1C2C(=C(O)CC(O)C2O)C(=O)OC1(C)C(Cl)Cl (centres undefined)
active: [1] 98.8% | [2] 96.8% | [3] 88.6% | [4] 96.8% | [5] 96.4% | [6] 110% | [7] 98.5% | [8] 98.3% | [9] 77.2% | [10] 74.3%

CCC(C)(O)C(=O)OC1C(=O)OC2CC3C(C)=CC(O)C(O)C3(C)C3C4(O)OCC23C1C(C)C4O (centres undefined)
inactive: [1] 38.8% | [3] 36.7%
active: [2] 65.8% | [4] 72% | [5] 79.5% | [6] 103% | [7] 92.4% | [8] 87%
